From PubChem
Shown are actives, neighbours in structure and some others; about 7.4% of the full set was active somewhere.
SNCA expr inhib – Primary qHTS assay for inhibitors of alpha-synuclein gene (SNCA) expression. HEK-293 SNCA-luciferase knock-in, luminescence, 24 h. 140,000 tested, 0.17% active. Potency, µM (titrated, usually from 57.2 µM), inactives show top-dose activity change, negative = inhibition, actives largely listed as inhibitors;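 also: plate controls were DMSO cells for no effect and cell-free wells for full effect; nearly all actives have a fitted effect of over 45% in size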
NIH3T3 tox – Cytotoxic Profiling in NIH 3T3 Cell Line of Diverse Libraries Using Quantitative High-Throughput Screening; AID 1345082, 2018; NIH 3T3 viability, CellTiter-Glo ATP luminescence, 48-72 h; Potency, µM (series often up to 96.7 µM), without a hit: top-dose activity change, negative = cytotoxicity, most hits filed as inhibitors; 94,000 tested, 4.3% active; also: nearly all actives have a fitted effect of over 55% in size
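Viability of NIH 3T3 cells after 48 or 72 hr compound treatment at 37 °C was assessed by CellTiter-Glo, with luminescence imaged following a 10 min room-temperature step.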
HEK293 viab – GF-AFC viability counterscreen for inhibitors of alpha-synuclein gene (SNCA) expression. HEK-293-SNCA-luc viability, GF-AFC fluorescence, 24 h. Potency, µM (doses to about 57.1 µM), for inactives: top-dose activity change, negative = cytotoxicity, most hits filed as cytotoxic. 150,000 tested, 0.12% active. AID 1671193, 2021;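 also: 0% = DMSO-treated cells and -100% = medium-only wells without cells; nearly all actives have a fitted effect of over 30% in size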
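HEK-293-SNCA-luc cells (1500/well) plated 24 h, then exposed 24 h to a dilution series; GF-AFC added 30 min at 37C, fluorescence 405/540 nm; normalised to medium-only and DMSO wells, Hill fit.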
HEK cytotox – Cytotoxic Profiling in HEK 293 Cell Line of Diverse Libraries Using Quantitative High-Throughput Screening; HEK 293 viability, ATP luminescence (CellTiter-Glo), 48-72 h; Potency, µM (doses to about 115 µM), for inactives: at the highest dose activity change, negative = cytotoxicity, usual class: inhibitors; 94,000 tested, 6.6% active; AID 1345083, 2018; also: nearly all actives have a fitted effect of over 60% in size
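250 HEK 293 cells/well; compound by pintool; incubated 48 or 72 hr at 37 degree Celsius; CellTiter-Glo added, 10 min RT, luminescence imaged.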
hNpr1 antagonist – Natriuretic polypeptide receptor (hNpr1) antagonism - Primary qHTS | HEK293 hNpr1 GloSensor cGMP, ANP-stimulated luminescence | Potency, µM (highest dose often 46.3 µM), for the others: top-dose activity change, negative = inhibition, actives largely listed as inhibitors | 76,000 tested, 1.6% active; calls by dose curve; also: nearly all actives have a fitted effect of over 60% in size
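Compound pre-incubated 30 min at room temperature on GloSensor-loaded HEK293 cells stably carrying hNpr1 and the pGS-40F cGMP biosensor. Stimulation uses hNppA at 0.1 nM final; luminescence is taken at baseline and 20 min post-agonist.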
FLuc inh – Firefly luciferase inhibition profiling of diverse chemical library using quantitative high-throughput screening; Luciferin 4-monooxygenase (Photinus pyralis), P08659; purified P. pyralis luciferase, luminescence, biochemical; Potency, µM (top dose mostly 115 µM), most hits filed as inhibitors; 76,000 tested, 2.5% active; AID 1347043, 2019; also: nearly all actives have a fitted effect of over 65% in size
Target sequence (P08659 whole entry, looked up): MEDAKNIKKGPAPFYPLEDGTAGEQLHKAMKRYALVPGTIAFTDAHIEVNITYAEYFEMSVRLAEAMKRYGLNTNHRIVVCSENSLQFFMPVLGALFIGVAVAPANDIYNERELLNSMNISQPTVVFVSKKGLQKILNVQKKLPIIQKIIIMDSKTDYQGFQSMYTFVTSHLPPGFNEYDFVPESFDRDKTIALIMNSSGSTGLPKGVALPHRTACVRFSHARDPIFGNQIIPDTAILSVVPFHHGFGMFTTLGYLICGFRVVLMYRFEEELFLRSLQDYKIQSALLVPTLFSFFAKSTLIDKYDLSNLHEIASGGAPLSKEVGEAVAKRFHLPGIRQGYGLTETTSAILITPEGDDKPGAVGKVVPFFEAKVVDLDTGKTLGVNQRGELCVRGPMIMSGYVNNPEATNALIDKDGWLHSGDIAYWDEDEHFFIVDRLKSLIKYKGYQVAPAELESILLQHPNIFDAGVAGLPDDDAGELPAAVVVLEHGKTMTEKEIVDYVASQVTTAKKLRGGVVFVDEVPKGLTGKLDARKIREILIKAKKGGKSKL
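Cell-free enzyme assay, 10nM P. pyralis luciferase, luciferin and ATP each at 10uM. Inhibition profiled over a 6-point titration, read as luminescence.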
Starred values were filed as active, the others as inactive; i = inactive; ? = inconclusive; . = not tested or not shown; ! = a repeat was not active; [ ] = remark or other dose. Unless noted, calls follow the shape of the dose curve; as a rule, active = well fitted curve in the direction sought with a large enough effect; inconclusive = small, poorly fitted or top-dose-only effect, or another doubt; inactive = no such curve, though single readings can be large; an effect the other way counts as inactive or inconclusive. Unless noted, % is scaled to controls: 0 for no effect and ±100 for the full control effect; potency is read from the fitted curve at half-maximal effect.

SMILES	SNCA expr inhib	NIH3T3 tox	HEK293 viab	HEK cytotox	hNpr1 antagonist	FLuc inh
O=C1CC2(CCN(Cc3cccs3)CC2)Oc2cc(Cl)ccc21	107.5%	?	1.2%	?	-0.1%	15.8µM*!
COCCCn1c(=O)c(C(=O)N2CCN([S+](=O)([O-])c3cccc(OC)c3)CC2)nc2cccnc21	-16.0%	-6.5%	6.2%	0.6%	.	.
CCCCS(=O)(=O)Nc1ncnc(OCCOc2ncc(Br)cn2)c1-c1ccc(Br)cc1	.	.	-2.1%	.	.	.
O=C(NCCc1ccccc1)NCC1CCC(=O)N(Cc2ccccc2)CC1 (stereo unspecified)	6.7%	-22.7%	3.8%	-5.2%	.	.
CN1C[C@@H](NC(=O)c2ccc(F)cc2)C[C@H]1c1nc(-c2ccc(OC(F)(F)F)cc2)no1	4.8%	?	1.7%	?	-2.4%	i
COc1cccc(-c2nc(N3CCOCC3)cc3c2CN(C)C3=O)c1OC	0.2%[87.6 µM]	?	?	?	4.5%[70.6 µM]	i
CC(=O)Nc1cccc(-c2cnc3n[nH]c(-c4ccc5c(c4)OCO5)c3n2)c1	7.08µM*	25.1µM*	?	22.4µM*	-26.1%[70.6 µM]	?
O=C1NC2(CCN(Cc3ccsc3)C2)COc2ccccc21 (stereo unspecified)	33.6%[87.6 µM]	39.8µM*	-4.1%[87.6 µM]	?	4.3%[70.6 µM]	i
CCC(=O)N1CCc2c(C(=O)Nc3ccc(C)cc3)cccc21	0.8%	-23.6%	-5.4%	-22.6%	0.1%	i
CNC(=O)CCC1CCN(C(=O)c2ccccc2F)CC1	-21.3%	4.5%	6.8%	2.8%	1.8%	i
Cc1ccc(NC(=O)CN2C(=O)NC(c3ccccc3Cl)C3=C2COC3=O)cc1C (stereo unspecified)	-15.9%	?	-0.3%	?	-17.8%	?
COCCCn1c(=O)c(C(=O)NCC(F)(F)F)nc2cccnc21	0.7%[87.6 µM]	i	4.2%[87.6 µM]	-2.9%[172 µM]	.	.
Cc1cnc(-c2cccnc2)n1CC1CCN(C(=O)C2CCC2)C1 (stereo unspecified)	6.9%	-19.0%	2.0%	-3.9%	.	.
Cc1c(CN2CCCC(C(=O)Nc3cccc(-c4cc5ccccc5[nH]4)c3)C2)cnn1C (stereo unspecified)	?	8.91µM*	?	20µM*	-25.0%	i
O=[N+]([O-])c1cccc(-c2noc([C@@H]3Cc4nc[nH]c4CN3CC3CCCCC3)n2)c1	?	70.8µM*	?	56.2µM*	-14.1%[70.6 µM]	i
O=C(NCCc1ccc(Cl)cc1)c1cn2cc(-c3ccc(F)cc3)sc2n1	-11.2%	?	-5.3%	?	.	.
Cn1nc(C2CCCC2)cc1NC(=O)c1cccc(Br)c1	3.1%	?	-7.6%	?	.	.
CCN(CC)C(=O)c1cc2c(s1)CCC(C(=O)O)C2 (stereo unspecified)	-1.0%	-6.5%	-0.5%	7.7%	1.8%	i
CCCCN(C)C(=O)c1cccc2c1CCN2C(=O)Nc1ccc(OC)cc1	-15.8%	-20.8%	-20.2%	?	-8.3%	17.8µM*
CS(=O)(=O)NCCc1ccc(CC2CCN(C(=O)CC3CCCC3)CC2)cc1	-29.6%	39.8µM*	-3.8%	?	.	.
COc1ccccc1N1CCN(C(=O)[C@@H]2Cc3c[nH]c4cccc(c34)[C@H](CC(C)C)N2)CC1	?	?	-6.0%	?	-1.7%	i
Cc1ccccc1CCC1CCCN(C(=O)C2(C)CC2)C1 (stereo unspecified)	39.7%	?	-3.4%	22.4µM*	-6.7%	?
COCCCNc1ccnc(-c2nnc(C)n2-c2ccccc2)c1	-8.7%[87.6 µM]	100µM*	-5.3%[87.6 µM]	-10.1%[172 µM]	-13.5%[70.6 µM]	i
COc1ccc(C(=O)N2CCC(c3nn(-c4ccc(Cl)cc4)c(=O)[nH]3)CC2)cc1	-18.2%	?	11.0%	?	-13.3%	i
CC(=O)Nc1ccc(S(=O)(=O)N[C@H]2CO[C@H]3[C@@H]2OC[C@H]3OC(=O)Nc2ccc(C(C)=O)cc2)cc1	14.2%	-22.0%	0.7%	i	-5.9%	i
SMILES	SNCA expr inhib	NIH3T3 tox	HEK293 viab	HEK cytotox	hNpr1 antagonist	FLuc inh
Cc1nc(-c2ccc(F)cc2)n(CC(=O)Nc2ccccc2)c(=O)c1CCO	-1.4%	-18.6%	-23.0%	44.7µM*	0.8%	i
Cc1ccc(C(CC(=O)Nc2ccc(F)cc2)c2c[nH]c3ccccc23)cc1 (stereo unspecified)	-16.6%	44.7µM*	6.8%	?	-26.2%	i
COc1ccccc1-n1c(=O)c(C(=O)N2CCN(C(=O)Nc3ccccc3)CC2)nc2cccnc21	24.8%	0.4%	1.0%	-2.1%	.	.
O=C(NCc1ccccc1F)c1ccc2oc(-c3ccncc3)nc2c1	19.2%	-35.1%	3.5%	?	.	.
COc1ccc2ccc(OCc3nc(C(=O)N4CCCC(C)(CO)C4)co3)cc2c1 (stereo unspecified)	?	?	?	?	11.2µM*	?
CNC(=O)c1cc(C2CC2)nc2c1c(C1CCCN1C(=O)c1ccncc1)nn2C (stereo unspecified)	.	-23.7%	.	-1.9%	.	.
Cc1nc(-c2cccc(Cl)c2)n(CC(=O)NC(C)C)c(=O)c1CCO	-7.7%	-8.9%	-11.3%	?	2.0%	i
O=C(Nc1cccc(Br)c1)N1CCC2(CC1)SCC(=O)N2Cc1ccccc1	-2.0%	15.8µM*	?	50.1µM*	-9.0%	i
COCCN[C@H]1C[C@@H]2c3[nH]c4ccccc4c3C[C@@H](C(=O)OC)N2[C@H](c2ccccc2)C1	?	35.5µM*	?	39.8µM*	-13.9%[70.6 µM]	i
COc1ccc(-c2[nH]nc3ncc(-c4ccc(C)cc4)nc23)cc1F	?	39.8µM*	-0.3%[87.6 µM]	44.7µM*	-3.7%[70.6 µM]	i
CNC(=O)c1cc(-c2ccc(Cl)nc2)nc2c1cnn2C	-4.3%[87.6 µM]	?	-1.9%[87.6 µM]	?	.	.
COc1ccc(-c2cn3c(n2)N(C(=O)c2cccs2)CCC3)cc1	156.6%	3.2%	-1.5%	?	-3.8%	35.5µM*
O=C(Nc1ccc(Cl)nc1)c1ccc2ccnn2c1	50.2%[87.6 µM]	-25.3%[138 µM]	-2.6%[87.6 µM]	?	10.8%[70.6 µM]	?
O=C(CN1C(=O)NC(c2ccc(Cl)cc2)C2=C1COC2=O)Nc1cc(F)ccc1F (stereo unspecified)	-20.7%	?	-3.5%	44.7µM*	-17.3%	i
